LASV entry inh – Lassa virus entry inhibition. Lassa virus pseudotype entry inhibition, cell reporter. Potency, µM (doses to about 37.9 µM), hits mostly inhibitors. 300,000 tested, 1.2% active; calls by dose curve; tested in HEK293 cells; note: nearly all actives have a fitted effect of over 50% in size
HCMV inh – inhibitors of human cytomegalovirus | HFF cells, HCMV-luciferase reporter, 72 h; stronger effect = lower value | activity change, negative = inhibition, % at 57.5 µM | 410,000 tested, 4.5% active; in the data active = activity change below about -60%; inconclusive = no clear call, values can overlap the other calls; inactive = above about -39%
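Luciferase read-out from HCMV-luciferase-infected HFFs (MOI 1 PFU/cell) 72 h post infection at 37C; compounds added after 16 h cell attachment; activity normalized between buffer-only basal and Salinomycin (10uM) inhibitor controls.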
Marburg entry inh – blocks Marburg virus binding to or entry into cells; Marburg virus pseudotyped entry inhibition, cell reporter; Potency, µM (highest dose often 37.8 µM), most hits filed as inhibitors; 300,000 tested, 1.8% active; calls by dose curve; tested in HEK293 cells
FMDV inh – blocks foot and mouth disease virus; FMDV antiviral cell-based qHTS; 410,000 tested, 1.2% active; Potency, µM (highest dose often 57.9 µM), most hits filed as inhibitors; calls by dose curve; tested in HEK293T cells; note: read-out not given here; nearly all actives have a fitted effect of over 45% in size
HCV inh – inhibitors of hepatitis C virus infection | Huh7.5.1 HCVcc-Cre infection, luciferase reporter, 44 h | Potency, µM (titrated, usually from 41.8 µM), usual class: inhibitors | 340,000 tested, 3.4% active | AID 651820; active = well fitted inhibition curve with a large enough effect; inconclusive = small, poorly fitted or top-dose-only effect, or another doubt; inactive = no such curve, though single readings can be large or run the other way
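After 44 h co-culture of compound, cells and HCVcc-Cre (~0.5 moi), substrate is added for 15 min at room temperature and luciferase measured over 15 sec. Cells were seeded at 1,000/well and pre-cultured 4 h.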
Large screens that a line does not name were inactive. This is a sample that favours compounds with a hit; in the whole collection about 7.9% have one here.

COc1ccc(C(=O)NCCn2cc(SCC(=O)Nc3ccc4c(c3)OCCO4)c3ccccc32)cc1	LASV entry inh inconclusive, Marburg entry inh inconclusive (no result: HCV inh)
COc1cc2c(cc1OC)/C(=C/c1ccc(Cl)cc1)C(=O)OC2	Marburg entry inh inconclusive, FMDV inh 39.8µM
CCN1CCC(N(Cc2ccc3c(c2)OCO3)C(=O)Nc2cc(Cl)ccc2C(=O)OC)CC1	LASV entry inh inconclusive, HCMV inh -79.8 (no result: Marburg entry inh, HCV inh)
CC(C)Oc1ccc(-c2cc(C(=O)NCCN3CCOCC3)c3ccccc3n2)cc1	HCV inh 10µM
COCc1cc(C)nc2c1C(=O)NC(c1ccc(Br)cc1)N2Cc1ccccc1 (stereo not given)	Marburg entry inh inconclusive (no result: HCV inh)
Nc1nc(N)c2cc(Sc3ccc(Cl)cc3)ccc2n1	HCMV inh -77 (no result: LASV entry inh, Marburg entry inh, HCV inh)
Cc1ccc(-c2c(C#N)c(N)n3c(nc4ccccc43)c2C#N)cc1	LASV entry inh inconclusive, HCMV inh -72, Marburg entry inh inconclusive, FMDV inh inconclusive, HCV inh inconclusive
CCOc1ccc(OCC)c(NC(=O)c2cnc(SC)nc2-c2ccccc2)c1	FMDV inh inconclusive (no result: Marburg entry inh, HCV inh)
CCOc1ccc(/C=C/c2nc(C#N)c(N(C)C)o2)cc1	none (no result: HCV inh)
COc1ccc(S(=O)(=O)NC(C(=O)NCCc2ccccn2)C(C)C)cc1 (stereo not given)	HCMV inh -66
CCN(C(=O)Cn1c(=O)oc2cc(S(=O)(=O)N3CCCC3)ccc21)c1cccc(C)c1	Marburg entry inh inconclusive, FMDV inh inconclusive (no result: HCV inh)
CCOC(=O)C1C(=O)C=C(c2ccc(C)cc2)CC1c1ccccc1 (stereo not given)	LASV entry inh 16µM
FC(F)(F)c1cc(-c2ccccc2)nc(-n2cc(Cl)cn2)n1	HCMV inh -60, FMDV inh inconclusive, HCV inh inconclusive (no result: LASV entry inh, Marburg entry inh)
O=C(Nc1ccc(C(=O)OC2CCCCC2)cc1)c1ccncc1	LASV entry inh inconclusive, HCMV inh -77.6, Marburg entry inh inconclusive, HCV inh inconclusive
c1ccc(CCc2ccncc2)cc1	none
O=C(NCCN1CCOCC1)c1cc2ccccc2o1	none
CCCNC(=O)c1cc2c(c(-c3cccc(-c4ccc(F)cc4)c3)n1)[C@@H](CCO)N(S(=O)C(C)(C)C)C2 (stereo not given in full)	HCMV inh -96, FMDV inh inconclusive (no result: LASV entry inh, Marburg entry inh, HCV inh)
Cc1ccc(CCNC(=O)C(C)n2nc(C)c3c(C)n(-c4ccc(C)cc4)nc3c2=O)cc1 (stereo not given)	LASV entry inh inconclusive, HCMV inh -62.1, FMDV inh 11.2µM (no result: Marburg entry inh, HCV inh)
O=C(CN1C(=O)c2ccccc2S1(=O)=O)c1ccc2c(c1)OCCO2	HCMV inh -98, FMDV inh 3.5µM (no result: LASV entry inh, Marburg entry inh)
Cc1ccc2c(=O)cc(C(=O)Nc3c(C(=O)c4ccc(F)cc4)oc4ccccc34)oc2c1C	none (no result: HCV inh)
CCC1(C2CCN(C(=O)c3ccc(C)cc3C)CC2)NC(=O)N(CCc2scnc2C)C1=O (stereo not given)	none (no result: LASV entry inh, HCMV inh, Marburg entry inh, HCV inh)
CC(C)=CC(=O)O[C@@H]1Cc2cc3ccc(=O)oc3cc2OC1(C)C	HCV inh 3.16µM (no result: LASV entry inh, Marburg entry inh)
COC(=O)CCSc1nc2sc3c(c2c(=O)n1Cc1ccccc1)CCC(C(C)(C)C)C3 (stereo not given)	none (no result: Marburg entry inh, HCV inh)
CC1=C(C(=O)OC2CCCCC2)C(c2cccc([N+](=O)[O-])c2)NC(=O)N1 (stereo not given)	HCV inh 11µM (no result: LASV entry inh, Marburg entry inh)
Cn1cnc2c(=O)oc3ccc(S(=O)(=O)N4CCN(c5ccccc5F)CC4)cc3c21	LASV entry inh inconclusive (no result: Marburg entry inh, HCV inh)
S=C(NCCNC(=S)Nc1ccccc1Cl)Nc1ccccc1Cl	LASV entry inh inconclusive, HCMV inh inconclusive, Marburg entry inh inconclusive, HCV inh inconclusive
O=C(NC(c1cccnc1)C(F)(F)F)c1cc(COc2ccc3c(c2)CCCC3)on1 (stereo not given)	HCMV inh -82, HCV inh 4.5µM (no result: LASV entry inh, Marburg entry inh)
Clc1ccc(-c2nn3c(C4COc5ccccc5O4)nnc3s2)cc1 (stereo not given)	LASV entry inh 6.51µM, HCMV inh -98.9
O=C(c1ccncc1)N1N=C(c2ccc(Br)cc2)CC1c1ccccc1O (stereo not given)	Marburg entry inh inconclusive, FMDV inh inconclusive, HCV inh inconclusive (no result: LASV entry inh)
CC(C)=CCCC1(C)C=Cc2c(O)c3c(c(CC=C(C)C)c2O1)OC12C(=CC4CC1C(C)(C)OC2(C/C=C(/C)C(=O)O)C4O)C3=O (stereo not given)	FMDV inh 10µM (no result: LASV entry inh, HCMV inh, Marburg entry inh, HCV inh)
COC(=O)[C@H]1[C@H](CO)[C@H]2Cn3c(cccc3=O)[C@@H]1N2Cc1ccncc1	none (no result: LASV entry inh, Marburg entry inh, FMDV inh, HCV inh)
CCc1nc2cc(C(=O)N(C)CC3COCCO3)cc(NC(=O)c3ccccc3OC)c2n1C (stereo not given)	none (no result: LASV entry inh, HCMV inh, Marburg entry inh, HCV inh)
CCOc1ccccc1NC(=O)NC(CC)c1c(-n2cccc2)sc2c1CCN(C)C2 (stereo not given)	none (no result: Marburg entry inh, HCV inh)
CCC1CN(C(=O)N2CCC(C(=O)NCc3ccccc3OC)CC2)c2ccccc2O1 (stereo not given)	HCV inh 16µM (no result: LASV entry inh, Marburg entry inh)
CC(C)=CCCC1(C)C=Cc2c(O)c3c(c(CC=C(C)C)c2O1)OC12C(=CCCC1C(C)(C)O[C@@]2(C/C=C(\C)C(=O)O)C(=O)O)C3=O (stereo not given in full)	none (no result: LASV entry inh, HCMV inh, Marburg entry inh, HCV inh)
COc1ccc(Cl)cc1NC(=O)C(=O)NC1CCCCCC1	Marburg entry inh inconclusive
Cc1cn2c(=O)cc(COC(=O)c3cccc(NC(=O)COc4ccccc4Cl)c3)nc2s1	FMDV inh 8.9µM (no result: Marburg entry inh, HCV inh)
CCOC(=O)c1cc(-c2ccccc2)n(CC(=O)Nc2cc(Cl)c(OC)cc2OC)c1C	none (no result: Marburg entry inh, HCV inh)
CCOC(=O)C(=Cc1ccc(-c2ccsc2C(=O)OC)o1)C(=O)OCC	FMDV inh 31.6µM, HCV inh inconclusive
CC(C)(C)CN1CCN(Cc2nc(-c3ccc(F)cc3)cs2)CC1CCO (stereo not given)	HCMV inh -63.6, Marburg entry inh inconclusive, FMDV inh inconclusive, HCV inh 2.24µM
Cn1c(Oc2ccc(F)cc2)nc2c1c(=O)n(Cc1ccccc1Cl)c(=O)n2C	LASV entry inh inconclusive, Marburg entry inh inconclusive, FMDV inh 18µM (no result: HCV inh)
CCC1CN(C(=O)Nc2ccc(C)cc2)c2cc(C)ccc2O1 (stereo not given)	LASV entry inh inconclusive, Marburg entry inh 11µM, HCV inh inconclusive
Cc1ccccc1NC(=O)c1c(NC(=O)c2ccncc2)sc2c1CCC(C(C)(C)C)C2 (stereo not given)	FMDV inh inconclusive (no result: HCV inh)
COc1cc(NC(=O)c2nnn(CC(=O)Nc3ccccc3)c2N)cc(OC)c1	HCMV inh inconclusive (no result: Marburg entry inh, HCV inh)
CCOc1ccc(CCNC(=O)CN2CCN(Cc3ccccc3F)C2=O)cc1OCC	LASV entry inh inconclusive, Marburg entry inh inconclusive, HCV inh 11.2µM
CC(C)CS(=O)(=O)c1oc(-c2ccc(F)cc2)nc1S(=O)(=O)c1ccccc1	LASV entry inh inconclusive, HCMV inh -100, Marburg entry inh inconclusive, FMDV inh 25µM (no result: HCV inh)
COc1ccc(N2CCN(c3c(S(=O)(=O)c4ccccc4)cnc4ccc(OC)cc34)CC2)cc1	LASV entry inh inconclusive, HCMV inh inconclusive, Marburg entry inh 8.9µM, HCV inh 11µM
CCOc1ccc(NC(=O)c2cn3c4c(ccc(Cl)c4c2=O)OC(C)C3)cc1 (stereo not given)	none (no result: Marburg entry inh, HCV inh)
COc1cccc(C2=CC(c3cc(OC)ccc3OC)n3nnnc3N2)c1 (stereo not given)	LASV entry inh inconclusive, Marburg entry inh inconclusive, HCV inh inconclusive
Cc1cc(NC(=O)c2cnn(-c3ccccc3)c2-n2cccc2)ccc1Br	none (no result: HCV inh)
Cc1cc(C)c2c(c1)/C(=C/C(=O)c1ccc(Br)s1)C(=O)N2	LASV entry inh inconclusive, HCMV inh -103, Marburg entry inh inconclusive, FMDV inh inconclusive, HCV inh 11µM
CCCCn1c(-c2nonc2NC(=O)c2ccccc2Cl)nc2ccccc21	HCMV inh -76.9, FMDV inh inconclusive (no result: LASV entry inh, Marburg entry inh)
CCOc1ccc(-c2ccc(SC)nn2)cc1	LASV entry inh 2.8µM, Marburg entry inh 1.3µM
COC[C@@H](OC(C)=O)[C@H]1OCc2ccccc2[C@H]1C=Cc1ccccc1	none (no result: LASV entry inh, HCMV inh, FMDV inh, HCV inh)
COc1ccc(-c2noc(-c3ccc(N4CCN(C)CC4)c([N+](=O)[O-])c3)n2)cc1	none (no result: HCV inh)
CCc1cc2c(=O)n(Cc3ccco3)c(SCc3c(C)noc3C)nc2s1	LASV entry inh inconclusive, Marburg entry inh inconclusive, HCV inh 10µM
CC(C)CC(=O)Nc1nnc(SCc2cc(=O)n3ccccc3n2)s1	none (no result: Marburg entry inh, HCV inh)

Source: PubChem BioAssay
